Experimental data published in PubChem BioAssay (NCI).
Where “and” joins values, the source holds several entries; their conditions need not be identical. Identical values can stand only once. This is part of a sample that, as a whole, favours compounds with a hit. Of some 83,000 tested, about 20% had one in any assay.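 Testing used 96-well plates and a 48-hour single-concentration exposure. Example: -40 means 40% of the starting cells died.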 Calls of active or inactive are those of the source.

What follows are compounds tested on UACC-62 melanoma (assay: NCI-60 one-dose screen, 48 h (100 = growth as untreated, 0 = no growth, -100 = all killed)). Conditions: 10 µM unless noted.
Procedure: Growth inhibition of the UACC-62 human tumor cell line is measured as a screen for anti-cancer activity. Cells are grown in 96 well plates and exposed to the test compound for 48 hours. Compounds are tested at a single concentration, which is 10^-5 M for most compounds. The reported endpoint is percent growth (GI% or GIPRCNT), where numbers from 0 - 100% represent growth inhibition, and numbers from -100% - 0 represent cell death. For example, a value of 40 represents 60% growth inhibition. A value of 0 means no net growth occurred over the course of the experiment. A value of -40 indicates 40% of cells at the beginning of the experiment died by the end of the experiment. A value of -100 means all cells are dead at the end of the experiment.
NCI-60 Human Tumor Cell Lines Screen was performed using the standard one-dose NCI protocol, which is described in more detail at https://dtp.cancer.gov/discovery_development/nci-60/default.htm.
Compounds with GIPRCNT values below 10 were considered active. Activity score was based on GIPRCNT using the following formula: […]
Score is 0 for GIPRCNT values of 100 or above, 50 for GIPRCNT values of 0, and 100 for GIPRCNT values of -100.

Structure (SMILES) | growth
C/C(=N\NC(=S)N1CC2CCC(CC2)C1)c1ccccn1 | -36.7% (active)
CCCN(CCC)C(=O)c1ccc(C)cc1 | 97.2% (inactive)
NCCCN(CCCN)CCCNCc1c2ccccc2c(CNCCCN(CCCN)CCCN)c2ccccc12 | 98.2% (inactive)
O=C(O)c1cccc2cccc(-c3c4ccc(=O)c(O)c-4oc4c(O)c(O)ccc34)c12 | 90.6% (inactive)
CC(C)(C)N/N=C(/Cc1nc2c3c(ccc2[nH]c1=O)C(=O)c1ccccc1C3=O)C(=O)NC1=C(Cl)C(=O)c2ccccc2C1=O | 22.1% [100 µM] (inactive) and 1.57% [100 µM] (active)
O=C1C=CC(=O)N1c1ccc(O)cc1 | 95.4% (inactive)
CCCCCC[C@@H](O)C/C=C\CCCCCCCC(=O)OCCOC | 90.6% (inactive)
CN(C)CCSC1=Nc2ccc(Cl)cc2C(c2ccccc2Cl)N(C)C1 (stereo not given) | 29.2% (inactive)
O=C1C=CC(=O)N1C1CCCCCCCCCCC1 | 88.8% (inactive)
Cc1cc(=O)oc2cc(O)cc(O)c12 | 102% (inactive)
CCSc1nc2ccccc2o1 | 102% (inactive)
Fc1cccc(F)c1C1SCc2nc3cc4ccccc4cc3n21 (stereo not given) | 21.7% [100 µM] (inactive) and 19.9% [100 µM] (inactive)
CC1(C)CCC2(C(=O)O)C(O)CC3(C)C(=CCC4C5(C)CCC(OC6OCC(O)C(O)C6OC6OCC(O)C(O)C6OC6OCC(O)C(OC7OC(CO)C(O)C(O)C7O)C6O)C(C)(C)C5CCC43C)C2C1 (stereo not given) | 97.8% [100 µM] (inactive) and 5.39% [100 µM] (active)
CCCCCCCCCCCCCCCCCC1=NCCCN1CCO | 111% (inactive)
Cc1c2c(c(C)c3c[n+](C)ccc13)Oc1ccccc1O2 | -77.7% [100 µM] (active) and -100% [100 µM] (active)
CCc1cccc(CC)c1N1C(=O)C=CC1=O | 112% (inactive)
Clc1ccc(Cc2nc3ccccc3s2)cc1 | 87.7% (inactive)
O=C(NOC(=O)c1ccccc1)c1ccccc1 | 109% (inactive)
Cc1oc2c(C)c3oc(=O)cc(C)c3cc2c1CCl | 44.3% (inactive)
CN(C)c1ccc(/C=C/c2sc3ccc4ccccc4c3[n+]2C)cc1 | -75% (active)

Structure (SMILES) | growth
CCOC(=O)C1=NN(c2ccccc2)C(=O)/C1=C\N1C(=O)/C(=C/c2cccc(O)c2)SC1=S | 91.9% (inactive)
C(=N\Nc1ccc2ccccc2n1)/c1ccccn1 | -14.4% (active)
COc1cc(NCc2ccc3nc(N)nc(N)c3c2C)cc(OC)c1OC (tested in a mixture with another compound) | 30.5% (inactive)
O=[N+]([O-])c1ccc(N2CCN(Cc3ccccc3)CC2)c2c1no[n+]2[O-] | 4.15% (active)
O=C1CSC(=S)N1Cc1cccnc1 | 87.6% (inactive)
CCc1cnc2ccccc2c1/C=C/c1ccc(N(C)C)cc1 | 25.3% (inactive)
O=C(c1ccccc1)C(O)C(Br)(CBr)c1ccccc1 (stereo not given) | 65.3% (inactive)
S=C(S)OCN1CCOCC1 | 98.8% (inactive)
CCCCCCCCCCCCCCCCSC(=NCC)NCC | -8.15% (active)
[Cl-].[Rh+3].c1ccc(-c2ccnc3c2ccc2c(-c4ccccc4)ccnc23)cc1.c1ccc(-c2ccnc3c2ccc2c(-c4ccccc4)ccnc23)cc1.c1ccc(-c2ccnc3c2ccc2c(-c4ccccc4)ccnc23)cc1 | 97.7% (inactive)
Cc1ccccc1NC(=O)Cc1csc2[n+]1C(=O)/C(=C/c1ccc([N+](=O)[O-])cc1)S2 | 88.2% (inactive)
O=C1c2ccccc2C(=O)c2c(O)c(Cl)cc(O)c21 | 81.3% (inactive)
CCCCCCCCCCCC(=O)OC(C)C(=O)NCCCC (stereo not given) | 103% (inactive)
N#CC(I)CS(=O)(=O)c1ccccc1 (stereo not given) | 84.4% (inactive)
CN(C)c1ccc(/C=C/c2nccc3ccccc23)cc1 | 60.9% (inactive)
CCN(CC)CC(O)c1cc(-c2ccc(Cl)cc2)nc2cc(Cl)ccc12 (stereo not given) | -56.6% (active)
COC(=O)[C@]1(C)CCC[C@]2(C)c3ccc(C(C)C)cc3C(=O)[C@@H](Br)[C@@H]12 | 90.6% (inactive)
Cc1c(O)ccc(SC#N)c1C | 94.6% (inactive)
Nc1nc(-c2ccccc2)nc(N)c1N=O | 71.8% (inactive)
CN1CCC(c2ccccc2)(c2ccccc2)C(=O)C1 | 93.6% (inactive)
